Data published in PubChem BioAssay (EPA / NIEHS).
Inconclusive results are not listed. The source made the active and inactive calls. Rule for the calls, unless noted: active = hit-call score of the fitted dose curve at least 0.9, where 1 is the maximum; inconclusive = response in the unintended direction; inactive = score below 0.9.

How the values were obtained:
[1] = TOX21_p53_BLA_p2_viability: Viability Assessment in the Tox21 HCT-116 p53 Agonism Beta-lactamase Assay, Phase 2 (AID 2283591);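 note: compound exposure lasted 16 h at 37 °C; actives lower the ATP signal meaning cytotoxicity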
Procedure, shortened: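 HCT-116 p53-bla cells (4000/well) rested 5 h at 37C, then received compounds in DMSO (217-fold dilution) for 16 h at 37C, 5% CO2. After the CCF4 read, CellTiter-Glo was added; ATP luminescence was read after 30 min at room temperature.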

[2] = biological target: Cellular tumor antigen p53 (Homo sapiens) (UniProt P04637); test: TOX21_p53_BLA_p2_ratio: Tox21 HCT-116 p53 Agonism Beta-lactamase Assay, Ratio, Phase 2 (AID 2283592)
Sequence of Cellular tumor antigen p53 (Homo sapiens) (P04637 whole entry, looked up): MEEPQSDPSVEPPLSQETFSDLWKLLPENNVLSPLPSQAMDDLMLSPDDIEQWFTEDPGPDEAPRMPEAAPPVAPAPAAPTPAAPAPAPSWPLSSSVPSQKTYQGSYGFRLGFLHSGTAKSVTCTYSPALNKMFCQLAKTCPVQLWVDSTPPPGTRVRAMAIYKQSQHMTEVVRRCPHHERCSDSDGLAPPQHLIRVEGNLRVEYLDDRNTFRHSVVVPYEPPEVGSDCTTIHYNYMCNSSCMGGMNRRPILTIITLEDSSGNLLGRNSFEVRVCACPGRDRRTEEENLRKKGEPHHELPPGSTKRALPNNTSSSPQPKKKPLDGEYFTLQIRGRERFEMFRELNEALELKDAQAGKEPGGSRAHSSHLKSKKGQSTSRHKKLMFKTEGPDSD
Procedure, shortened: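 Gain-of-signal p53 agonism was scored from the beta-lactamase FRET ratio (460/530 nm, 405 nm excitation) in HCT116 cells treated 16 h at 37C, 5% CO2, with DMSO serving as negative control and baseline.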

[3] = TOX21_p53_BLA_p3_viability: Viability Assessment in the Tox21 HCT-116 p53 Agonism Beta-lactamase Assay, Phase 3 (AID 2283593);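 note: cells exposed to compound for 16 h before reading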
Procedure, shortened: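 HCT-116 cells (4000/well) rested 5 h at 37C, then got DMSO compounds by pin tool (217-fold dilution) for 16 h at 37C, 5% CO2. After the bla read, CellTiter-Glo was added and luminescence read at 30 min, room temperature.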

[4] = biological target: Cellular tumor antigen p53 (Homo sapiens) (UniProt P04637); test: TOX21_p53_BLA_p3_ratio: Tox21 HCT-116 p53 Agonism Beta-lactamase Assay, Ratio, Phase 3 (AID 2283596)
Procedure, shortened: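 HCT116 p53-bla cells (4000/well) given compound in DMSO (217-fold dilution) after 5 h, incubated 16 h at 37C. CCF4-AM substrate 2 h at room temperature; 460/530 nm emission ratio, gain fitted against DMSO.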

[5] = TOX21_p53_BLA_p4_viability: Viability Assessment in the Tox21 HCT-116 p53 Agonism Beta-lactamase Assay, Phase 4 (AID 2283597);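 note: hits lower the luminescence signal meaning cytotoxicity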
Procedure, shortened: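 Following a 16 h exposure at 37C, the treated HCT116 wells were first read for the FRET ratio. They were then lysed with CellTiter-Glo, and ATP luminescence was recorded after 30 min at room temperature.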

[6] = biological target: Cellular tumor antigen p53 (Homo sapiens) (UniProt P04637); test: TOX21_p53_BLA_p5_ratio: Tox21 HCT-116 p53 Agonism Beta-lactamase Assay, Ratio, Phase 5 (AID 2283599)
Procedure, shortened: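 HCT-116 cells carrying a p53-inducible beta-lactamase reporter were seeded at 4000 cells/well and dosed after 5 h with compound in DMSO (217-fold dilution). After 16 h at 37C, CCF4-AM substrate was added for 2 h, and the 460/530 nm emission ratio was scored as gain-of-signal versus DMSO.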

[7] = TOX21_p53_BLA_p5_viability: Viability Assessment in the Tox21 HCT-116 p53 Agonism Beta-lactamase Assay, Phase 5 (AID 2283600)
Procedure, shortened: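 After the 460/530 nm beta-lactamase measurement, the wells received an ATP-detection luciferase reagent; signal was read 30 min later at RT. Compound treatment lasted 16 h on cells pre-incubated 5 h post-seeding.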

[8] = biological target: Cellular tumor antigen p53 (Homo sapiens) (UniProt P04637); test: TOX21_p53_BLA_p4_ratio: Tox21 HCT-116 p53 Agonism Beta-lactamase Assay, Ratio, Phase 4 (AID 2283601)
Procedure, shortened: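 HCT116 cells carrying an inducible beta-lactamase reporter were plated at 4000 cells/well, rested 5 h, then exposed to compounds in DMSO (217-fold dilution) for 16 h at 37C. CCF4-AM substrate was loaded 2 h at room temperature; 460/530 nm emission ratio scored gain-of-signal versus DMSO.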

[9] = biological target: Thyroid hormone receptor alpha (Rattus norvegicus) + Thyroid hormone receptor beta (Rattus norvegicus) (UniProt P18113+P63059); test: TOX21_TR_LUC_GH3_Antagonist_Followup: Tox21 GH3 Thyroid Hormone Receptor Antagonism Luciferase Follow-Up Assay (AID 2283942)
Procedure, shortened: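 Rat pituitary GH3 cells with a TRα/TRβ-driven luciferase reporter, 5 h attachment, then 15 concentrations (92 uM to 5nM final) plus 1.0 nM T3 agonist, 24 h at 37C/5% CO2. ONE-Glo luminescence; signal change fitted against DMSO baseline.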

[10] = biological target: THRA (gene 7067) (UniProt P10827); test: TOX21_TRA_COA_Antagonist_Followup_ratio: Tox21 Thyroid Hormone Receptor alpha Antagonism through Coactivator Recruitment Follow-Up Assay, Ratio (AID 2283953)
Sequence of THRA (gene 7067) (P10827 whole entry, looked up, the tested form may be a part): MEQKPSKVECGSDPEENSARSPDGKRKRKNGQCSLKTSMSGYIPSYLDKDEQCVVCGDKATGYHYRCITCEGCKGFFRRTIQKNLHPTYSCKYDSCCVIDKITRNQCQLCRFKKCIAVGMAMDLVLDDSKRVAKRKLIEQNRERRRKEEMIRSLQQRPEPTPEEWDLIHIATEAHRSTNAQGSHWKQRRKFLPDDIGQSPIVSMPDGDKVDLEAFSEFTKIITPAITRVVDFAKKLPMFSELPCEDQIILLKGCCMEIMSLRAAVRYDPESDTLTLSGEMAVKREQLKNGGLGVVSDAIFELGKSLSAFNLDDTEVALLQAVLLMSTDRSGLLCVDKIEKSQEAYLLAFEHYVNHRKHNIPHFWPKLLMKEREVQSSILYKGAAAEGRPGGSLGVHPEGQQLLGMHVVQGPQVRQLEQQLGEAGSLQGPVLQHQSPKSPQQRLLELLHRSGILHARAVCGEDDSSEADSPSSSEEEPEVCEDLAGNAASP
Procedure, shortened: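 520:495 nm emission ratio (excitation 340 nm) reports fluorescein-SRC-2 peptide recruitment to GST-TRα LBD by TR-FRET with Tb anti-GST antibody. Values were normalized to DMSO (0%) and T3 control wells (100%); loss of signal indicated antagonism.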

[11] = TOX21_TRB_BLA_Antagonist_Followup_viability: Viability Assessment in the Tox21 Thyroid Hormone Receptor beta Antagonism Beta-lactamase (BLA) Follow-Up Assay (AID 2283961)
Procedure, shortened: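 ATP-based CellTiter-Glo luminescence (30 min, room temperature) run in the same wells as the TRβ-bla readout. Cells: GeneBLAzer HEK293T expressing GAL4-TRβ LBD, exposed 18 h at 37C to compounds at 11 concentrations in triplicate, stripped-serum medium.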

[12] = biological target: Retinoic acid receptor RXR-alpha (Homo sapiens) (UniProt P19793); test: TOX21_TR_RXR_BLA_Antagonist_Followup_ratio: Tox21 Thyroid Hormone Receptor beta Retinoid X Receptor alpha (RXRa) Antagonism Beta-lactamase (BLA) Follow-Up Assay, Ratio (AID 2283972)
Sequence of Retinoic acid receptor RXR-alpha (Homo sapiens) (P19793 whole entry, looked up): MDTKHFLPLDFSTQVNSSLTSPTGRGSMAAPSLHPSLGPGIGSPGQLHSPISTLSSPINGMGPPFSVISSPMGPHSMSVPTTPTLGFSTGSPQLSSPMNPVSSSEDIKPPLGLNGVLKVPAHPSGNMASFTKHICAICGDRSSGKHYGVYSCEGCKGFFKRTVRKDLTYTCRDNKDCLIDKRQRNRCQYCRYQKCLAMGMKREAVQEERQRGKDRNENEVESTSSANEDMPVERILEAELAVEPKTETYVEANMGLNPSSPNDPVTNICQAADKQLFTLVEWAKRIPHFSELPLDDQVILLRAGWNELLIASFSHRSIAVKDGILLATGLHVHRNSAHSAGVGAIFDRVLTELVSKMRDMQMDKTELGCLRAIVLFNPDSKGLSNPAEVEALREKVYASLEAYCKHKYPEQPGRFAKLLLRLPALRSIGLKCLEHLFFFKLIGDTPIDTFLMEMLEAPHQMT
Procedure, shortened: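 After 5 h attachment at 37C, HEK293T RXRa-bla cells (2,500/well, 2% charcoal-stripped FBS, no phenol red) received compounds at 11 concentrations in triplicate for 16 h. Beta-lactamase read as 460:530 nm ratio after 2 h RT substrate loading.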

[13] = biological target: THRB (gene 7068) (UniProt P10828); test: TOX21_TRB_BLA_Antagonist_Followup_ratio: Tox21 Thyroid Hormone Receptor beta Antagonism Beta-lactamase (BLA) Follow-Up Assay, Ratio (AID 2283958)
Sequence of THRB (gene 7068) (P10828 whole entry, looked up, the tested form may be a part): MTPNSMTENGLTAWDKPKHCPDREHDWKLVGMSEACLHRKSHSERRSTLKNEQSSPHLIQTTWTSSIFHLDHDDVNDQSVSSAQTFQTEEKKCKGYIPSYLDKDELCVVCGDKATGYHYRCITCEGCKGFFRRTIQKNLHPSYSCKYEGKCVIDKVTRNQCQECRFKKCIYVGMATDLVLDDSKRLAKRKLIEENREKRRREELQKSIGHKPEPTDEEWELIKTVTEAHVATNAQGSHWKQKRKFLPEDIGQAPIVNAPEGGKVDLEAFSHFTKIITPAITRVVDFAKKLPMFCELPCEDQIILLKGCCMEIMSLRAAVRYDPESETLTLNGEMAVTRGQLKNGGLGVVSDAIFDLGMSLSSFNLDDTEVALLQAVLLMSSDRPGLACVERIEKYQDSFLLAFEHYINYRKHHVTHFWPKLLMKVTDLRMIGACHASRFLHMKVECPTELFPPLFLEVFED
Procedure, shortened: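 HEK293T cells with a GAL4-TRb LBD fusion and UAS-bla reporter, 3,000 cells/well in phenol red-free DMEM with 2% charcoal-stripped FBS. Exposed 18 h at 37C to 11 concentrations in triplicate; CCF4 460:530 nm ratio after 2 h, DMSO-referenced.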

[14] = biological target: THRB (gene 7068) (UniProt P10828); test: TOX21_TRB_COA_Antagonist_Followup_ratio: Tox21 Thyroid Hormone Receptor beta Antagonism through Coactivator Recruitment Follow-Up Assay, Ratio (AID 2283967)
Procedure, shortened: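 Cell-free TR-FRET coactivator recruitment with GST-tagged TRβ LBD (5.0 nM) and fluorescein-labeled SRC-2 peptide (200 nM) detected by terbium anti-GST antibody (2 nM). The 520:495 nm emission ratio was normalized to DMSO (0%) and T3 (100%).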

[15] = CCTE_Harrill_HTTr_Viability_MCF7: CCTE's 6-hour Cell Viability Assessment for the High-Throughput Transcriptomics (HTTr) Platform, in MCF-7 cells cultured in DMEM + 10% fetal bovine serum, Harrill Lab (AID 2284010; active = hit-call score of the fitted dose curve at least 0.9, where 1 is the maximum; inactive = score below 0.9)
Procedure, shortened: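 MCF-7 cells in DMEM + 10% FBS, 384-well, exposed 6 h to an eight-point dilution series. Membrane integrity scored by high-content imaging of propidium iodide exclusion; bidirectional fit versus DMSO.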

Measured: AC50

CCN(CC)CCOc1ccc(Cc2ccccc2)cc1
inactive: [2] | [3] | [4] | [6] | [7] | [8]
active: [1] 42.2 µM | [5] 33.8 µM

CC(=O)OCCN(CCOC(C)=O)c1ccc(N=Nc2ccc([N+](=O)[O-])cc2C#N)cc1
inactive: [1] | [2] | [3] | [4] | [5] | [6] | [7] | [8]

O=C1Cc2cc(CCN3CCN(c4nsc5ccccc45)CC3)c(Cl)cc2N1
inactive: [1] | [2] | [3] | [4] | [5] | [6] | [7] | [8]

CC[C@@]1(O)C(=O)OCc2c1cc1n(c2=O)Cc2cc3c(CN(C)C)c(O)ccc3nc2-1
active: [1] 7.02 µM | [2] 0.807 µM | [3] 7.35 µM | [4] 0.381 µM | [5] 7.74 µM | [6] 0.692 µM | [7] 7.27 µM | [8] 6.7 µM
inactive: [9] | [10] | [11] | [12]

Cc1nc(Nc2ncc(C(=O)Nc3c(C)cccc3Cl)s2)cc(N2CCN(CCO)CC2)n1
active: [2] 26.8 µM | [3] 33.4 µM | [4] 36.5 µM | [5] 35.5 µM | [6] 32.7 µM | [8] 22.8 µM
inactive: [1] | [7]

C#CCC(Cc1cnc2nc(N)nc(N)c2n1)c1ccc(C(=O)N[C@@H](CCC(=O)O)C(=O)O)cc1 (some centres not stated)
active: [1] 0.245 µM | [2] 0.43 µM | [3] 0.301 µM | [4] 0.661 µM | [5] 0.385 µM | [6] 1.13 µM | [7] 0.538 µM | [8] 0.575 µM | [11] 0.44 µM | [12] 0.448 µM
inactive: [9] | [13] | [14]

CN(C)CCOC(=O)COc1ccc(Cl)cc1
inactive: [1] | [2] | [3] | [4] | [5] | [6] | [7] | [15]

CCCCC(=O)O[C@]1(C(=O)CO)[C@@H](C)C[C@H]2[C@@H]3CCC4=CC(=O)C=C[C@]4(C)[C@@]3(F)[C@@H](O)C[C@@]21C
active: [5] 38.7 µM
inactive: [1] | [2] | [3] | [4] | [6] | [7] | [8] | [15]

Brc1cc(Oc2cc(Br)c(Br)c(Br)c2Br)c(Br)c(Br)c1Br
not listed: [13] | [15]
inactive: all other assays above
